Inconclusive results are not listed. Active and inactive are the calls of the source. The call rests on the fitted dose curve; in most records, active means well fitted curve in the direction sought with a large enough effect; inconclusive means small, poorly fitted or top-dose-only effect, or another doubt; inactive means no such curve, though single readings can be large; an effect the other way counts as inactive or inconclusive.
Tests used:
[1] = Quantitative High-Throughput drug screen in 47 multiple myeloma cell lines against the NCATS MIPE library collection: AMO1_DSMZ cell viability assay (AID 1918927; further: nearly all actives have a fitted effect of over 30% in size)
Summary of the method: (§1)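 Viability readout: CellTiter-Glo luminescence following 5 min room-temperature incubation with reagent. Prior exposure: 48 h, 37C, humidified 5% CO2, 500 cells per well.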

[2] = Quantitative High-Throughput drug screen in 47 multiple myeloma cell lines against the NCATS MIPE library collection: ARP1_JJKsccF8 cell viability assay (AID 1918928; further: nearly all actives have a fitted effect of over 40% in size)
Summary of the method: (§2)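 Here, 48 h treatment with MIPE 4.0 agents at 37 °C preceded an ATP luminescence read. Plating density was 500 cells per well.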

[3] = Quantitative High-Throughput drug screen in 47 multiple myeloma cell lines against the NCATS MIPE library collection: Karpas620_DSMZ cell viability assay (AID 1918959); further: nearly all actives have a fitted effect of over 30% in size
Summary of the method: (§3)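 Luminescent ATP measurement with CellTiter-Glo gives viability, scaled between DMSO-only wells (100%) and media-only wells (0%). Cells, 500 per well, faced library compounds for 48 hours at 37C.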

[4] = Quantitative High-Throughput drug screen in 47 multiple myeloma cell lines against the NCATS MIPE library collection: KMM1_JCRB cell viability assay (AID 1918960); further: nearly all actives have a fitted effect of over 30% in size
Summary of the method: as §2

[5] = Quantitative High-Throughput drug screen in 47 multiple myeloma cell lines against the NCATS MIPE library collection: Karpas417_ECACC cell viability assay (AID 1918961); conditions: Karpas417 myeloma viability, CellTiter-Glo ATP luminescence, 48 h; viability (% of DMSO): at 45.8 µM (top of the series)
Summary of the method: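 Steps: seed 500 cells per well; pin-transfer MIPE 4.0 library; incubate 48 h at 37C, 5% CO2, humidified; add CellTiter-Glo, 5 min room temperature; read luminescence.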

[6] = Quantitative High-Throughput drug screen in 47 multiple myeloma cell lines against the NCATS MIPE library collection: KHM11_PLB cell viability assay (AID 1918962); further: nearly all actives have a fitted effect of over 35% in size
Summary of the method: as §3

[7] = Quantitative High-Throughput drug screen in 47 multiple myeloma cell lines against the NCATS MIPE library collection: JIM3_ECACC cell viability assay (AID 1918963; further: nearly all actives have a fitted effect of over 35% in size)
Summary of the method: as §3

[8] = Quantitative High-Throughput drug screen in 47 multiple myeloma cell lines against the NCATS MIPE library collection: JIM1_ECACC cell viability assay (AID 1918964)
Summary of the method: as §1

[9] = Quantitative High-Throughput drug screen in 47 multiple myeloma cell lines against the NCATS MIPE library collection: ARD_JJKsccE7 cell viability assay (AID 1918929)
Summary of the method: as §1

Measured: Potency
Potency means the concentration at half of the fitted maximal effect.

COc1c(C)cnc(Cn2cnc3c(Cl)nc(N)nc32)c1C
active: [1] 0.0833 µM | [2] 0.118 µM | [3] 0.209 µM | [4] 0.059 µM | [5] 0.0235 µM | [6] 0.105 µM | [7] 0.148 µM

NC(=O)c1noc([C@H](CCCC2CCCCC2)CC(=O)NO)n1
active: [1] 4.18 µM | [2] 14.8 µM | [3] 7.43 µM | [6] 20.9 µM | [7] 23.5 µM | [8] 5.9 µM

CC(C)c1c(C(=O)Nc2ccccc2)c(-c2ccccc2)c(-c2ccc(F)cc2)n1CC[C@H](O)C[C@@H](O)CC(=O)O
active: [2] 18.7 µM | [6] 18.7 µM | [7] 14.8 µM
inactive: [1] | [3]

CNC(=O)c1cc(Oc2ccc(NC(=O)Nc3ccc(Cl)c(C(F)(F)F)c3)c(F)c2)ccn1
active: [1] 5.9 µM | [9] 5.26 µM | [3] 10.5 µM | [4] 2.96 µM | [6] 0.059 µM | [7] 3.32 µM | [8] 13.2 µM

CCc1cc(-c2n[nH]c(C)c2-c2ccc3c(c2)OCCO3)c(O)cc1O
active: [1] 3.72 µM | [9] 1.18 µM | [3] 14.8 µM | [4] 3.72 µM | [6] 4.69 µM | [7] 8.33 µM | [8] 5.9 µM

Cc1ccc(S(=O)(=O)Nc2nc3ccccc3nc2Nc2ccc3nsnc3c2)cc1
active: [1] 0.512 µM | [2] 7.24 µM | [9] 0.724 µM | [6] 0.575 µM | [7] 1.82 µM | [8] 0.182 µM

C[C@H](c1ccc(F)cc1CCCC(=O)O)N(c1cc(F)ccc1F)S(=O)(=O)c1ccc(Cl)cc1
active: [2] 0.935 µM | [7] 26.4 µM
inactive: [1] | [9] | [3]

Cc1ccc(C(=O)N(CCCN)[C@@H](c2oc3cc(Cl)ccc3c(=O)c2Cc2ccccc2)C(C)C)cc1
inactive: [2] | [7]
active: [1] 0.001 µM | [4] 0.001 µM | [6] 9.35 µM

CNC(=O)[C@H](CC1=CN=C2C=CCC=C12)NC(=O)[C@@H](CC(=O)NO)CC(C)C
active: [1] 0.0743 µM | [9] 0.118 µM | [3] 0.0743 µM | [4] 0.148 µM | [5] 0.0209 µM | [7] 26.4 µM | [8] 0.0833 µM

O=C(c1ccc(F)c(F)c1Nc1ccc(I)cc1F)N1CC(O)([C@H]2CCCCN2)C1
active: [1] 3.32 µM | [9] 10.5 µM | [3] 0.105 µM | [4] 11.8 µM | [6] 0.0372 µM | [7] 14.8 µM

Cc1c(C(=O)Nc2ccc(N3C[C@@H](C)O[C@@H](C)C3)nc2)cccc1-c1ccc(OC(F)(F)F)cc1
active: [1] 2.96 µM | [9] 0.935 µM | [3] 8.33 µM | [4] 1.18 µM | [5] 1.66 µM | [6] 6.62 µM
inactive: [7]

O=C1CN2Cc3c(ccc(Cl)c3Cl)N=C2N1
inactive: [1] | [9] | [3] | [4] | [8]

COc1ccc(-c2cc(=O)c3c(O)cc(O[C@@H]4O[C@H](CO[C@@H]5O[C@@H](C)[C@H](O)[C@@H](O)[C@@H]5O)[C@@H](O)[C@H](O)[C@@H]4O)cc3o2)cc1O
active: [7] 16.6 µM
inactive: [1] | [2] | [9] | [4] | [8]

Cc1nc(NC(=O)N2CCC[C@@H]2C(N)=O)sc1-c1csc(C(C)(C)C)n1
active: [1] 5.26 µM | [2] 6.62 µM | [3] 14.8 µM | [4] 1.05 µM | [6] 3.72 µM | [7] 5.9 µM | [8] 1.32 µM

CCNC(=O)CCCC=CC[C@@H]1[C@H](C=CC(O)CCc2ccccc2)[C@@H](O)C[C@@H]1O (some centres not stated)
inactive: [1] | [3] | [4] | [7] | [8]
active: [2] 10.5 µM

CCN1CCN(c2ccc(Nc3cc(N(C)C(=O)Nc4c(Cl)c(OC)cc(OC)c4Cl)ncn3)cc2)CC1
inactive: [1] | [2] | [3] | [4] | [7]

NCc1c[nH]c(=S)n1[C@H]1CCc2c(F)cc(F)cc2C1
active: [1] 20.9 µM | [9] 26.4 µM

c1ccc(CNc2nc(N3CCOc4ccccc43)nc3c2CCCC3)cc1
inactive: [3]
active: [1] 16.6 µM | [9] 20.9 µM

CCOC(=O)N1c2ccc(C(F)(F)F)cc2[C@@H](N(Cc2cc(C(F)(F)F)cc(C(F)(F)F)c2)C(=O)OC)C[C@H]1CC
inactive: [1] | [9] | [3] | [8]
active: [2] 4.69 µM

O=C(O)Cc1cccc(OCCCN(Cc2cccc(C(F)(F)F)c2Cl)CC(c2ccccc2)c2ccccc2)c1
inactive: [1] | [9] | [3] | [4]

C[C@@]1(c2cc(-c3cncnc3)c(F)cc2F)CCSC(N)=N1
active: [1] 14.8 µM | [9] 0.059 µM | [3] 2.35 µM | [5] 0.0833 µM | [6] 3.32 µM | [7] 23.5 µM

CN(CC=CC#CC(C)(C)C)Cc1cccc2ccccc12
inactive: [1] | [2] | [3] | [4] | [8]

CC(C)N(CCCNC(=O)Nc1ccc(C(C)(C)C)cc1)C[C@H]1O[C@@H](n2cc(Br)c3c(N)ncnc32)[C@H](O)[C@H]1O
active: [2] 20.9 µM | [7] 29.6 µM
inactive: [1] | [9] | [4]

Cc1ccc(S(=O)(=O)OCC(=O)Nc2ccc(C(=O)O)c(O)c2)cc1
inactive: [1] | [9] | [3] | [4]
active: [7] 23.5 µM

Cc1csc(-c2nnc(Nc3ccc(Oc4ncccc4-c4ccnc(N)n4)cc3)c3ccccc23)c1
active: [1] 2.96 µM | [2] 5.26 µM | [9] 23.5 µM | [4] 14.8 µM | [6] 23.5 µM

CC(C)c1onc(-c2c(Cl)cccc2Cl)c1COc1ccc(C=Cc2cccc(C(=O)O)c2)c(Cl)c1
inactive: [1] | [3] | [8]

CC1=C[C@@H]2[C@@H]([C@@H](O)C[C@@]3(C)[C@H]2C[C@@H](C)[C@]3(O)C(=O)CO)[C@@]2(C)Cc3cnn(-c4ccccc4)c3C=C12
active: [1] 5.26 µM | [9] 0.0059 µM | [4] 0.0105 µM | [7] 26.4 µM

Nc1ncnc2c1c(-c1cccc(OCc3ccccc3)c1)cn2C1CC(CN2CCC2)C1 (configuration not stated)
active: [1] 14.8 µM | [3] 2.96 µM | [4] 0.372 µM | [6] 16.6 µM | [7] 0.332 µM | [8] 0.469 µM

CC[C@@H]([C@H](C)O)n1ncn(-c2ccc(N3CCN(c4ccc(OCC5CO[C@@](Cn6cncn6)(c6ccc(F)cc6F)C5)cc4)CC3)cc2)c1=O (some centres not stated)
active: [1] 7.43 µM | [3] 5.9 µM | [7] 5.26 µM
inactive: [6]

Cc1ccc(NC(=O)c2ccc(CN3CCN(C)CC3)cc2)cc1Nc1nc(-c2cccnc2)cs1
active: [1] 18.7 µM | [9] 23.5 µM | [4] 16.6 µM | [6] 7.43 µM | [7] 14.8 µM

COc1cc(Cl)cn2c(-c3cccc(NC4CNC4)n3)cnc12
active: [1] 5.26 µM | [9] 16.6 µM | [4] 16.6 µM | [6] 18.7 µM | [8] 4.18 µM

O=C(Nc1ccc(OC(F)(F)F)cc1)c1sccc1NCc1ccnc2ccccc12
active: [1] 23.5 µM | [3] 4.69 µM
inactive: [6]

CNC(=O)c1cc(COc2nnc(Nc3ccc(Cl)cc3)c3ccoc23)ccn1
active: [1] 5.26 µM | [4] 9.35 µM
inactive: [7] | [8]

COc1ccc2c(c1)c(C1=C(c3c[nH]c4ccccc34)C(=O)NC1=O)cn2CCCN(C)C
active: [1] 14.8 µM | [4] 23.5 µM | [7] 13.2 µM

CCC[C@@H](NC(=O)[C@@H]1[C@H]2CCC[C@@H]2CN1C(=O)[C@@H](NC(=O)[C@@H](NC(=O)c1cnccn1)C1CCCCC1)C(C)(C)C)C(=O)C(=O)NC1CC1
active: [1] 18.7 µM | [3] 18.7 µM | [7] 20.9 µM

Cc1cnc(CNC(=O)c2c(=O)c3ccc(N4CCCN(C)CC4)nc3n3c2sc2ccccc23)cn1
active: [1] 0.512 µM
inactive: [3] | [6]

CCNC(=O)[C@H]1O[C@@H](n2cnc3c(N)nc(NCCc4ccc(CCC(=O)O)cc4)nc32)[C@H](O)[C@H]1O
inactive: [3] | [4] | [7] | [8]
active: [1] 0.105 µM | [6] 0.0469 µM

Cc1ccc(C2=Nc3ccc(Cl)cc3OC2)cc1
inactive: [3] | [7]
active: [1] 1.18 µM | [4] 3.32 µM

CCC(=C(c1ccc(O)cc1)c1ccc(OCCNC)cc1)c1ccccc1
active: [1] 20.9 µM | [3] 26.4 µM | [7] 20.9 µM

COc1ccc2cc1Oc1ccc(cc1)C[C@H]1c3cc(c(OC)cc3CCN1C)Oc1c(OC)c(OC)cc3c1[C@H](C2)N(C)CC3
active: [1] 7.43 µM | [3] 5.26 µM | [4] 5.9 µM | [7] 18.7 µM
